From PubChem BioAssay (NCI)
About 83,000 compounds went through this panel and 20% of them were active in at least one assay; those are over-represented in the sample as a whole.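 Interpretation: 100, growth as untreated; towards 0, rising growth inhibition; 0, no net growth; 0 to -100, cell death. Compounds scoring below 10 were considered active.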 Unmarked numbers belong to inactive results. Calls of active or inactive are those of the source.

Key:
Experiment in all cases: NCI-60 one-dose screen, 48 h (100 = growth as untreated, 0 = no growth, -100 = all killed)
Conditions in all cases: 10 µM
[1] = tested on: HCT-15 colon
[2] = tested on: HT29 colon
[3] = tested on: SNB-75 CNS
[4] = tested on: SNB-19 CNS
[5] = tested on: U251 CNS
[6] = tested on: PC-3 prostate
[7] = tested on: SK-MEL-5 melanoma
[8] = tested on: UACC-62 melanoma
[9] = tested on: LOX IMVI melanoma
[10] = tested on: SK-MEL-28 melanoma
[11] = tested on: SK-MEL-2 melanoma
[12] = tested on: EKVX NSCLC
[13] = tested on: SN12C renal
[14] = tested on: UO-31 renal
[15] = tested on: TK-10 renal
[16] = tested on: ACHN renal
[17] = tested on: CAKI-1 renal
[18] = tested on: A498 renal
[19] = tested on: CCRF-CEM leukemia
[20] = tested on: MOLT-4 leukemia

Row | SMILES | growth [1] | growth [2] | growth [3] | growth [4] | growth [5] | growth [6] | growth [7] | growth [8] | growth [9] | growth [10] | growth [11] | growth [12] | growth [13] | growth [14] | growth [15] | growth [16] | growth [17] | growth [18] | growth [19] | growth [20]
1 | COc1cc(/C=C2\C(=O)Nc3cc(C)c(O)cc32)cc(OC)c1OC | 33.7% | 22.4% | 55.1% | 71.6% | 44.5% | 33.5% | 47% | 57.9% | 45.7% | 73.2% | 79.3% | 48.5% | 71.3% | 43% | 85% | 68.4% | 15.7% | 98.2% | 16.3% | 53%
2 | Oc1ccc(/C=N\Nc2ccccn2)c(O)c1 | 32.7% | 51.6% | 9.86% (active) | 29.4% | 26.5% | 61.3% | 39.4% | 7.44% (active) | -6.3% (active) | 64.5% | 46.3% | 33% | 24.1% | -19.7% (active) | 61.6% | 7.03% (active) | -15.3% (active) | 70.7% | 8.18% (active) | 11.2%
3 | CCOC(=O)C(=O)Cc1cccnn1 | 102% | 101% | 78% | 102% | 96.8% | 91.7% | 108% | 99.7% | 99.5% | 108% | 103% | 111% | 99.9% | 82.9% | 101% | 103% | 103% | 113% | 91.7% | 93.4%
4 | O=C(CCc1ccccc1)N1CCN(C(=O)CCc2ccccc2)CC1 | 108% | 101% | 93.9% | 99.6% | 104% | 94.3% | 105% | 95.4% | 95% | 108% | 104% | 115% | 96.9% | 60.1% | 111% | 104% | 95.1% | 152% | 88.2% | 88.6%
5 | Cc1ccc(S(=O)(=O)Oc2ccccc2-c2ccccc2)cc1 | 23.2% | 5.05% (active) | -12.1% (active) | 42.8% | 24.8% | 42.4% | 5.97% (active) | 37.1% | 36% | 30.8% | 28.8% | 46% | 39.2% | 22.5% | 45.5% | 44.2% | 14% | 6.79% (active) | 18% | 20.7%
6 | COc1ccccc1Cn1cc2c(c1-c1ccccc1)CCc1cnoc1-2 | 36% | 12.4% | 15.6% | 53.5% | 39.7% | 29.9% | 18.1% | 50.1% | 38.1% | 58.3% | 49.2% | 46.3% | 50.2% | 34.1% | 81.4% | 49.3% | 4.31% (active) | 43.2% | 30.5% | 38.8%
7 | CCOc1nc(-c2ccccc2)cc2c(O)c(C(=O)NC(C)C)[nH]c(=O)c12 | 99.7% | 125% | 103% | 96.9% | 99.8% | 46.4% | 99.5% | 105% | 97.6% | 89.7% | 126% | 105% | 114% | 80.2% | 133% | 97.6% | 94.2% | 100% | 58.2% | 99.1%
8 | COC(=O)c1ccc(Cn2ccc(=O)[nH]c2=O)cc1 | 101% | 99.5% | 90.6% | 110% | 112% | 98.4% | 109% | 105% | 98.4% | 111% | 100% | 116% | 104% | 89.3% | 104% | 107% | 97.4% | 120% | 92% | 89.3%
9 | COc1cc(NS(C)(=O)=O)ccc1Nc1c2ccc(Cl)cc2nc2c(OC)cccc12 | -15.4% (active) | -37.3% (active) | -13.4% (active) | 32.8% | 5.31% (active) | 31.9% | 0.832% (active) | -8.98% (active) | -58.7% (active) | 52.4% | -45.2% (active) | 70.4% | -10.7% (active) | 5.23% (active) | -55.3% (active) | -46.4% (active) | -37% (active) | -8.95% (active) | 2.75% (active) | -2.38% (active)
10 | Nc1ccc2c(c1)Cc1cc(N)c(Cl)cc1-2 | 100% | 101% | 86.7% | 92.9% | 93.2% | 95.7% | 93.9% | 83.9% | 104% | 103% | 102% | 57.2% | 89.8% | 52.6% | 115% | 98.5% | 94.1% | 118% | 79.8% | 90%
11 | CC(=O)CS(C)(=O)=O | 110% | 107% | 96.9% | 102% | 102% | 103% | 98% | 108% | 101% | 113% | 103% | 93.6% | 105% | 92.4% | 103% | 106% | 101% | 98.8% | 103% | 106%
12 | CCOC(=O)c1c(Cl)c2c(n1Cc1cccc(OC)c1)-c1oncc1CC2 | 30.8% | 7.37% (active) | -11.7% (active) | 34% | 26% | 31.7% | 20.9% | 33.6% | 38.3% | 34% | 27.8% | 56.4% | 42.7% | -1.88% (active) | 54.7% | 44.8% | 7.94% (active) | 1.89% (active) | 15.8% | 25.9%
13 | CCOC(=O)c1cc2c(n1Cc1cc(OC)cc(OC)c1)-c1oncc1CC2 | 21.9% | 5.66% (active) | -0.349% (active) | 38.7% | 23.5% | 27.4% | 24.6% | 40.3% | 49.5% | 33.8% | 26.7% | 34.5% | 40.9% | 19.4% | 53.2% | 47.1% | 29.2% | 24.9% | 13.2% | 23.6%
14 | O=[N+]([O-])c1ccc2c(c1)Cc1cc(I)ccc1-2 | 108% | 91.6% | 106% | 109% | 96% | 101% | 97.1% | 108% | 116% | 111% | 109% | 84.6% | 107% | 91.9% | 118% | 110% | 102% | 102% | 96.8% | 91.8%
15 | COc1cc([C@@H]2c3cc4c(cc3[C@H](SC(=N)N)[C@H]3COC(=O)[C@H]23)OCO4)cc(OC)c1OC | 11.8% | 8.38% (active) | 30.1% | 37.4% | 23.2% | 19.5% | -29.6% (active) | 62.2% | 16.5% | 63.7% | 30.8% | 33.2% | 27.3% | 29.3% | 72.4% | 26.3% | 5.13% (active) | 48.2% | 4.96% (active) | 26%
16 | CCOc1nc(-c2ccccc2)cc2c(O)c(C(=O)NCCCO)[nH]c(=O)c12 | 102% | 104% | 88.6% | 96.9% | 100% | 46.3% | 88.8% | 99.8% | 108% | 102% | 92.7% | 108% | 103% | 79.6% | 146% | 91.6% | 87.8% | 93.5% | 68% | 97%
